TMEM16A inh: TMEM16A chloride channel inhibitors, primary screen, cell-based, HTS; normalized B-score (activity score, 25-100; higher = stronger inhibition) at 10 µM; 310,000 tested, 1.2% active; HEK293 TMEM16A/YFP iodide influx fluorescence, ionomycin; AID 588511, 2011; Anoctamin-1 (Mus musculus), Q8BHY3;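 active = ratio plate-corrected score three or more library SD toward inhibition, starting fluorescence score within five deviations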;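 note: score derived from kinetic fluorescence span divided by baseline fluorescence per well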
KCNK3 inh: human KCNK3 channel inhibitors, primary screen, CHO cells, FluxOR thallium flux, B-score. Potassium channel subfamily K member 3 (Homo sapiens), O14649. FluxOR fluorescence; hits give low values. B-score at 10 µM. 340,000 tested, 0.84% active. AID 602410, 2012;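 active = B-score under library mean minus 4 SD, starting fluorescence ratio at most library mean plus 5 SD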;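 note: more negative B-score means stronger inhibition of thallium flux through KCNK3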
ANO1 activ: TMEM16A chloride channel activators or potentiators, primary screen, cell-based, HTS; HEK293 TMEM16A/YFP-H148Q/I152L, iodide quench fluorescence; hits give low values; B-score at 10 µM; 340,000 tested, 0.3% active; AID 623877, 2012;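 active = fluorescence-ratio B-score plate-corrected deviation score at least 3 library SD below zero, with starting fluorescence score within 5 deviations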;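 note: channel opened by trigger with iodide after compound preincubation; score built on the fluorescence ratio of max minus min over baseline; more negative score means more quench and so TMEM16A activation or potentiation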
Kir21 inh: inhibitors of mouse Kir2.1 inward-rectifier potassium channel; 310,000 tested, 0.85% active; B-score at 10 µM; HEK293-Kir2.1, FluxOR thallium flux fluorescence; hits give low values; Inward rectifier potassium channel 2 (Mus musculus), P35561;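 active = fluorescence ratio B-score at or below minus 3 SD of library scores, with starting-brightness B-score within 2 SD, cut at about -4.2 in these data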;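 note: channel flux triggered by added potassium and thallium sulfate stimulus; B-score of peak minus minimum fluorescence over baseline after thallium stimulus; more negative B-score means stronger Kir2.1 block with less thallium influx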
Target sequence (P35561 whole entry, looked up): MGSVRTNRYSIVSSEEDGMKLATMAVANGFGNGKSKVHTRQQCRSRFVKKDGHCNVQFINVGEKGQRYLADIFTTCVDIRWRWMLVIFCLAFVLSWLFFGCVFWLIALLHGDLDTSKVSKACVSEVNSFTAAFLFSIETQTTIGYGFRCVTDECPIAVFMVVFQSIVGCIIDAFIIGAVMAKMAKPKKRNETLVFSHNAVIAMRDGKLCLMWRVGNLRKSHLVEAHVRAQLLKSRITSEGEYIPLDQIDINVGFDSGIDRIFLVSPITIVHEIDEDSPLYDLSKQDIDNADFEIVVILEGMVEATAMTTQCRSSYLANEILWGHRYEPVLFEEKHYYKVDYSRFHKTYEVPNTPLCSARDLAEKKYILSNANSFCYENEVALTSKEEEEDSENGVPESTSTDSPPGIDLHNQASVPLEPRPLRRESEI
KCNK9 block: KCNK9 potassium channel inhibitors, primary screen, HEK293 cells, thallium flux; Potassium channel subfamily K member 9 (Homo sapiens), Q9NPC2; FluxOR thallium flux fluorescence; hits give low values; B-score at 10 µM; 310,000 tested, 1.2% active; AID 488922, 2010;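 active = ratio B-score over 3 SD below the library mean, with starting fluorescence within 5 SD of its mean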;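 note: negative B-score means less thallium flux so channel inhibition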
Hits are given with their value; i = inactive; nt = no result given. An excerpt weighted towards active compounds, which were near 3.5% of everything screened.

SMILES	TMEM16A inh	KCNK3 inh	ANO1 activ	Kir21 inh	KCNK9 block
COc1ccc(CN2CCN(Cc3ccc(Br)cc3)CC2)c(OC)c1OC	25	i	i	-4.8	i
CCOC(=O)N1CCN(C(=O)CSc2nc(=O)n3ccc(C)cc3n2)CC1	i	i	i	i	i
CCc1ccc(-c2nc(CSCC(=O)NC3CC3)c(C)o2)cc1	i	i	i	i	i
C=CCSc1nnc2c(n1)OC(c1ccccn1)N(C(C)=O)c1ccccc1-2 (configuration not stated)	i	i	i	i	i
COc1cc2c(cc1OC)CN(c1ccc3ccccc3n1)CC2	i	i	i	-11	i
C=C(C)CC(NCc1ccco1)c1ccc(OC)cc1 (configuration not stated)	i	i	i	-5.4	i
Cn1nc(C(F)(F)F)c(/C=N/OC(=O)c2ccccc2)c1SCc1ccccc1Cl	i	i	i	i	-7.9
CC(=O)c1ccc(Oc2ccc(C(C)=O)cc2)cc1	i	i	i	i	i
O=C(c1cccc(NC2=NC3CS(=O)(=O)CC3S2)c1)N1CCN(c2cccc(Cl)c2)CC1 (configuration not stated)	i	i	i	i	i
Cc1cc(C)c(C)c(OCCNCc2ccccc2)c1	i	i	i	-5.52	i
CN(Cc1nc(-c2ccc(Cl)cc2)no1)C(=O)c1ccc2c(c1)OCO2	25	i	i	i	i
COc1ccc(CCNC(=O)COC(=O)c2cc(S(=O)(=O)N3CCOCC3)ccc2C)cc1OC	nt	i	i	nt	nt
CCOC(=O)c1ccc(NC2OC(=O)c3ccccc32)cc1 (configuration not stated)	i	i	i	i	i
O=c1cc(CNc2cc(C(F)(F)F)cc(C(F)(F)F)c2)nc2sccn12	i	i	i	i	-7.4
O=C(COC(=O)c1cc(S(=O)(=O)N2CCCC2)ccc1O)Nc1ccc(SC(F)F)cc1	nt	i	-26.2	nt	nt
CN(C)S(=O)(=O)N(Cc1ccc(Br)cc1)c1ccccc1	i	i	i	i	-7.4
CCn1c(COc2ccccc2)nnc1SCC(=O)NC1CCCCC1	i	i	i	i	i
COc1ccc(-c2[nH]ncc2Oc2ccccc2OC)c(O)c1	i	i	i	i	i
OCCN(Cc1ccccc1)Cc1cccc(C(F)(F)F)c1	i	i	i	nt	nt
NS(=O)(=O)c1ccc(CCNC(=O)CCCOc2ccccc2)cc1	i	i	-4.6	i	i
CCn1c(=O)c(=O)[nH]c2cc(C(=O)NC(C)c3ccc(S(N)(=O)=O)cc3)ccc21 (configuration not stated)	i	i	i	i	i
C=C(C)COc1ccc(-c2[nH]ncc2Oc2ccccc2OCC)c(O)c1	100	i	i	i	i
CCOC(=O)/C(=C/C=C/c1ccccc1)NC(=O)c1ccccc1	i	i	i	i	-7.4
Cc1cccc(C(=O)NC(=S)NNC(=O)c2ccccc2Cl)c1	100	i	i	i	i
Cc1cccc(N(C)S(=O)(=O)c2cccc3nsnc23)c1	i	i	i	-4.3	i
SMILES	TMEM16A inh	KCNK3 inh	ANO1 activ	Kir21 inh	KCNK9 block
COCCCNC(=O)c1ccccc1NS(=O)(=O)c1ccc(C)cc1	i	i	i	i	i
OC(CNCCc1ccc(C(F)(F)F)cc1)COC(c1ccccc1)c1ccccc1 (configuration not stated)	i	i	i	-7.9	i
COc1ccc(Cl)cc1NC(=O)CN(C)C(=O)Cc1ccc(-c2ccccc2)cc1	nt	i	i	nt	nt
COc1ccccc1Nc1nc(-c2ccccc2)nc2ccccc12	i	i	i	i	-7.2
CCO[C@H]1OC(C(=O)O)=C[C@@H](C)[C@@H]1CCCO	i	i	i	i	i
CCc1ccc(C(C(=O)NCc2ccc(F)cc2)N(C(=O)c2csnn2)C2CC2)cc1 (configuration not stated)	i	i	i	i	i
OCCCCNCc1ccc(OCc2ccc(Cl)cc2Cl)cc1	i	i	i	-7.1	i
Cc1csc2ncnc(N3CCN(S(=O)(=O)c4cccc(C(F)(F)F)c4)CC3)c12	100	i	i	i	i
C/C(=N\NC(=S)NCc1ccccc1)c1ccc(Br)cc1	i	i	i	i	i
C/C=C/C=C/[C@H]1Cc2cc(O)cc(O)c2O1	i	nt	nt	-4.27	i
C=CC[n+]1ccc(/C=C2\C=Cc3cc(C)ccc3N2CC)c2ccccc21	nt	-15	i	nt	nt
O=C(NCC1(c2ccccc2)CCCC1)C1(c2ccccc2)CCCC1	100	i	i	i	i
COc1ccc(Nc2nc3ccccc3nc2NS(=O)(=O)c2cccs2)cc1	i	i	i	i	i
O=S(=O)(NCC1CCCN(Cc2ccccc2O)C1)c1cccc2cccnc12 (configuration not stated)	i	i	i	i	i
COc1cc(CNCc2ccccc2Cl)ccc1OCC(=O)NC1CCCCC1	i	i	i	-4.74	i
O=C(Nc1ccc([N+](=O)[O-])cc1Cl)c1cc(Cl)ccc1O	100	i	i	nt	nt
Cc1ccsc1/C=N/NC(=O)c1cc(-c2ccncc2)nc2ccccc12	i	i	-5	i	i
Cc1cccc(NC(=O)CCS(=O)(=O)c2ccc3c(c2)NC(=O)CS3)n1	i	i	i	i	i
CCN(CC(=O)Nc1ccc(NC(C)=O)cc1)C(=O)c1cccc(S(=O)(=O)N2CCCC2)c1	i	i	i	i	i
CCOc1ccc(CN2CCN(S(=O)(=O)c3ccc(NC(C)=O)cc3)CC2)cc1	i	i	i	i	i
c1ccc2c(Nc3ccc4c(c3)OCCO4)c3c(nc2c1)CCC3	i	i	i	i	i
CCOC(=O)/C(=C\C=C\c1ccccc1)NC(=O)c1ccccc1	i	i	i	i	i
CN1CCN(S(=O)(=O)c2ccc(C(F)(F)F)cc2)C(c2ccccc2)C1 (configuration not stated)	nt	i	i	nt	nt
O=C(O)c1cc(-n2[nH]c(=O)c3ccccc3c2=O)ccc1Cl	i	i	i	i	i
COc1ccc(C)cc1NC(=O)c1cccc(-c2ccc(OC(C)=O)cc2)c1	i	i	i	i	-8.07
SMILES	TMEM16A inh	KCNK3 inh	ANO1 activ	Kir21 inh	KCNK9 block
FC(F)(F)c1ccc(Cl)c(N/N=C/c2ccc(N3CCOCC3)s2)c1	i	i	i	i	-6.9
Cc1cccc(NC(=O)COC(=O)CNC(=O)C2CCCCC2)c1	i	i	i	i	i
CC(=O)Oc1ccc(NC(=O)CSc2ccccc2)cc1	i	i	i	i	i
O=C(Nc1ccccc1C(F)(F)F)c1ccsc1	i	i	i	i	i
Clc1ccc(-c2cc3ccccc3nc2N2CCCC2)cc1	i	i	i	i	i
C[C@@H]1CN([C@H](C)CO)C(=O)c2cccc(NS(=O)(=O)c3cccs3)c2O[C@H]1CN(C)Cc1ccccc1	nt	i	i	nt	nt

Screening results (PubChem BioAssay)
